Counter-ions that a name gives are not always drawn.
Each compound was assayed on Shigella flexneri (assay: growth AUC normalised to DMSO control (fraction of control); higher = less growth inhibition, active = hit call of the paper). Details: 20 µM;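 active = AUC significantly below DMSO controls by Student t-fit with adjusted P under 0.01; inactive = not significantly reduced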.
Method in brief: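 Pathogens passaged twice anaerobically were inoculated at a starting OD578 of 0.01 into pre-reduced mGAM plates with drug at 20 μM and 1% DMSO, sealed with breathable membranes. Haemophilus parainfluenzae medium was supplemented with hemin and NAD. OD578 was read hourly for 24 h, with three biological replicates. Growth-curve AUC was computed by the trapezoidal rule up to the exponential-to-stationary transition and normalised to DMSO controls on the same plate.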

| SMILES | growth AUC normalised to DMSO control |
| --- | --- |
| O=C1C(=O)c2ccccc2C(O)=C1C1CCC(c2ccc(Cl)cc2)CC1 (stereo not drawn) [Atovaquone] | 0.976 (inactive) |
| CC(C)OC(=O)C(C)(C)Oc1ccc(C(=O)c2ccc(Cl)cc2)cc1 [Fenofibrate] | 0.971 (inactive) |
| NNc1nncc2ccccc12 [Hydralazine hydrochloride] | 1.04 (inactive) |
| O=C(O)c1cc(/N=N/c2ccc(S(=O)(=O)Nc3ccccn3)cc2)ccc1O [Sulfasalazine] | 1.01 (inactive) |
| COC1=CC(=O)C[C@@H](C)[C@]12Oc1c(Cl)c(OC)cc(OC)c1C2=O [Griseofulvin] | 0.998 (inactive) |
| Cn1c(=O)c2nc[nH]c2n(C)c1=O [Theophylline monohydrate] | 1.05 (inactive) |
| N=C(N)c1ccc(OCCCCCOc2ccc(C(=N)N)cc2)cc1 [Pentamidine isethionate] | 0.984 (inactive) |
| Cc1cn([C@H]2C[C@H](N=[N+]=[N-])[C@@H](CO)O2)c(=O)[nH]c1=O [Zidovudine] | 0.155 (active) |
| COc1ccc2c(c1)c(CC(=O)O)c(C)n2C(=O)c1ccc(Cl)cc1 [Indomethacin] | 0.966 (inactive) |
| O=c1[nH]cnc2c1ncn2[C@H]1CC[C@@H](CO)O1 [Didanosine] | 1.01 (inactive) |
| COc1cc([C@@H]2c3cc4c(cc3[C@@H](O[C@@H]3O[C@@H]5CO[C@@H](C)O[C@H]5[C@H](O)[C@H]3O)[C@H]3COC(=O)[C@H]23)OCO4)cc(OC)c1O [Etoposide] | 1.03 (inactive) |
| CCN1CCN(C(=O)N[C@@H](C(=O)N[C@@H]2C(=O)N3[C@@H]2SC(C)(C)[C@@H]3C(=O)O)c2ccccc2)C(=O)C1=O [Piperacillin sodium salt] | 0.098 (active) |
| CC(=O)[C@H]1CC[C@H]2[C@@H]3CCC4=CC(=O)CC[C@]4(C)[C@H]3CC[C@]12C [Progesterone] | 1.01 (inactive) |
| O=c1[nH]c(=O)n([C@H]2C[C@H](O)[C@@H](CO)O2)cc1C(F)(F)F [Trifluridine] | 1.01 (inactive) |
| C[C@H]1[C@H](NC(=O)/C(=N\OC(C)(C)C(=O)O)c2csc(N)n2)C(=O)N1S(=O)(=O)O [Aztreonam] | 0.0599 (active) |
| C=C(CC)C(=O)c1ccc(OCC(=O)O)c(Cl)c1Cl [Ethacrynic acid] | 0.998 (inactive) |
| CCCC(=O)Nc1ncnc2c1ncn2[C@@H]1O[C@@H]2COP(=O)(O)O[C@H]2[C@H]1OC(=O)CCC [Bucladesine sodium salt] | 1 (inactive) |
| Cc1ncc(C[n+]2csc(CCO)c2C)c(N)n1 [Thiamine hydrochloride] | 0.961 (inactive) |

— the supplement of paper PMC12350171
